Assay results published in PubChem BioAssay AID2536 (National Center for Advancing Translational Sciences (NCATS), 2010).
Activity calls are given as the source filed them. Calls follow the shape of the dose curve; as a rule, active = well fitted curve in the direction sought with a large enough effect; inactive = no such curve, though single readings can be large or run the other way.

Target: Pyruvate kinase PKM (Homo sapiens) (UniProt P14618)
Experiment: Secondary Concentration-Response Assay for Activators of Human Muscle isoform 1 Pyruvate Kinase: for Probe SAR
Conditions: purified hPK-M1, ATP production, Kinase-Glo luminescence
Source text: NIH Chemical Genomics Center [NCGC]
Matthew G. Vander Heiden, M.D., Ph.D. [Harvard Medical School, 77 Avenue Louis Pasteur, Boston, MA 02115]
Human pyruvate kinase […] (hPK-M1) enzyme was supplied as a highly purified (>95% pure) preparation from Harvard Medical School and assayed for its ability to generate ATP from ADP using phosphoenolpyruvate (PEP) as a substrate. ATP generation was detected in a coupled reaction by luciferase-mediated luminescence, an ATP-dependent process. Pyruvate kinase substrates, PEP and ADP, were present in the assay at Km and approximately 10-fold below Km respectively. The enzyme was assayed at an intermediate level of activity to screen for both inhibitors and activators.
NCGC Assay Protocol Summary for M1-isoform:
Three uL of substrate mix (at r.t.) in assay buffer (50 mM Imidazole pH7.2, 50 mM KCl, 7 mM MgCl2, 0.01% Tween 20, 0.05% BSA) was dispensed into white solid bottom 1,536 well microtiter plates so that the final concentrations of substrates in the assay were 0.1 mM ADP and 0.5 mM PEP. 23 nL of compound were delivered by a pin tool and 1 uL of enzyme mix (final concentration of 1 nM) in assay buffer (4 degree Celsius) was added. Plates were incubated at room temperature for 1 hour. Two uL of detection mix (Kinase-Glo, Promega; at 4 degree Celsius protected from light) was added and luminescence read by a ViewLux (Perkin Elmer) at 1 second exposure/plate. Data were normalized to the uninhibited (row 31). Additionally, a no enzyme and 5-fold enzyme control was dispensed in row 32, split equally between the two conditions.

Chain of Pyruvate kinase PKM (Homo sapiens) (P14618 whole entry, looked up, canonical isoform): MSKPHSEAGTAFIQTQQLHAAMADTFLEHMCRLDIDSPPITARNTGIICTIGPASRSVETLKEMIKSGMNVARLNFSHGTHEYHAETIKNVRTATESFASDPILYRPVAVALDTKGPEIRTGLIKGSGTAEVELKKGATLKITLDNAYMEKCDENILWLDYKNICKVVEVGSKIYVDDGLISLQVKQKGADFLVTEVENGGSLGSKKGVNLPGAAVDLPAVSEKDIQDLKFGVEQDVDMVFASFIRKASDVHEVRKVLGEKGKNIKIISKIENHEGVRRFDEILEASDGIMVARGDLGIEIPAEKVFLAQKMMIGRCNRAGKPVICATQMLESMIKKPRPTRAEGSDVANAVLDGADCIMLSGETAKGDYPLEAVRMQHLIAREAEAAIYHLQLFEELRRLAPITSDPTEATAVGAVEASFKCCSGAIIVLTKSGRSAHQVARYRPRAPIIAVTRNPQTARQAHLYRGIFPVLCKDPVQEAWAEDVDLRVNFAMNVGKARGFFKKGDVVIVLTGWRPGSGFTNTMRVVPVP

Max response, inactive:
CC(C)Nc1cccc(S(=O)(=O)N2CCCN(S(=O)(=O)c3ccc4c(c3)OCCO4)CC2)c1 4.41%
Cc1c(Cl)cccc1NS(=O)(=O)c1cc2c(cc1F)NC(=O)CC2 0.151%
Cc1ccc(NS(=O)(=O)c2cc3c(cc2N(C)C)CCC(=O)N3)cc1C -0.287%
Cn1c2cc(S(C)=O)sc2c2cnn(Cc3cccc(N)c3)c(=O)c21 (stereo not given) 2.91%
O=C1CCc2cc([S+](=O)([O-])Nc3ccc(N[S+](=O)([O-])c4ccc5c(c4)CCC(=O)N5)cc3)ccc2N1 -0.299%
Cc1ccc(NS(=O)(=O)c2ccc3c(c2)N(C)C(=O)CO3)cc1C 1.15%
CCNc1cccc(S(=O)(=O)N2CCCN(S(=O)(=O)c3ccc4c(c3)OCCO4)CC2)c1 8.55%
N#Cc1cccc(NS(=O)(=O)c2ccc3c(c2)CCC(=O)N3)c1 -2.21%
Cc1cc2c(s1)c1cnn(Cc3cc(F)c(F)cc3F)c(=O)c1n2C -8.12%
Cc1cc2c(s1)c1cnn(Cc3cc(F)ccc3F)c(=O)c1n2C 4.73%
O=C1CCc2cc(S(=O)(=O)Nc3ccc4ncccc4c3)ccc2N1 -1.75%
COc1cccc(Cn2ncc3c4sc(S(C)=O)cc4n(C)c3c2=O)c1 (stereo not given) 3.1%
Cc1cc2c(s1)c1cnn(Cc3ccccc3F)c(=O)c1n2C -9.51%
Cc1ccc(NS(=O)(=O)c2cc3c(cc2Cl)NC(=O)C3)cc1C 2.96%
O=C1CCc2cc(S(=O)(=O)Nc3ccc(Cl)c(Cl)c3)c(F)cc2N1 2.68%
O=C1CCc2cc(S(=O)(=O)Nc3ccc(Cl)c(Cl)c3)ccc2N1 4.63%
O=C1CCc2cc([S+](=O)([O-])NC3CCOCC3)ccc2N1 -5.17%
O=C1CCc2cc(Cl)c(S(=O)(=O)Nc3ccc(Cl)c(Cl)c3)cc2N1 1.66%
Cc1ccc(Cl)cc1NS(=O)(=O)c1cc2c(cc1Cl)CCC(=O)N2 1.5%
Cc1cc(NS(=O)(=O)c2ccc3c(c2)CCC(=O)N3)ccc1F 2.58%
N#Cc1ccc(NS(=O)(=O)c2ccc3c(c2)CCC(=O)N3)cc1 5.23%
Cc1ccc(NS(=O)(=O)c2cc3c(cc2F)NC(=O)CC3)cc1Cl 4.95%
Cc1ccc(NS(=O)(=O)c2ccc3c(c2)CCC(=O)N3)cc1F 0.0639%
O=C1CCc2cc(S(=O)(=O)Nc3cccc(B(O)O)c3)ccc2N1 -3.5%
CC(=O)N1c2ccc(S(=O)(=O)Nc3ccc(C)c(C)c3)cc2CC1C (stereo not given) 13.1%
Cc1ccc(NS(=O)(=O)c2ccc3c(c2)C(Cl)(Cl)C(=O)N3)cc1C 0.115%
Cc1ccc(N[S+](=O)([O-])c2cc3c(cc2CCc2ccccc2)NC(=O)CO3)cc1C -3.27%
O=C1CCc2cc(S(=O)(=O)Nc3cccc(Br)c3)ccc2N1 -2.97%
COc1cccc(Cn2ncc3c4sc(SC)cc4n(C)c3c2=O)c1 13.2%
Cc1ccc(NS(=O)(=O)c2ccc3c(c2)CCC(=O)N3)cc1Cl 8.72%
O=C1CCc2cc(S(=O)(=O)Nc3ccc4c(c3)CCC4)ccc2N1 -1.18%
Cc1ccc(N(C)S(=O)(=O)c2ccc3c(c2)CCC(=O)N3)cc1C 0.78%
Cc1ccc(NS(=O)(=O)c2cc3c(cc2N2CCC2)NC(=O)CC3)cc1C -7.63%
O=S(=O)(c1ccc2c(c1)OCCO2)N1CCN(S(=O)(=O)c2c(F)cccc2F)CC1 -8.27%
Cc1c(Cl)cccc1NS(=O)(=O)c1cc2c(cc1Cl)CCC(=O)N2 0.521%
Cc1cc(NS(=O)(=O)c2ccc3c(c2)CCC(=O)N3)ccc1Cl -0.197%
O=C1CCc2cc(S(=O)(=O)Nc3cccc(Oc4ccccc4)c3)ccc2N1 -2.73%
Cc1ccc(NS(=O)(=O)c2ccc3c(c2)CC(=O)N3)cc1C 23.4%
CNc1cc2c(cc1S(=O)(=O)Nc1ccc(C)c(C)c1)CCC(=O)N2 -0.656%
Cc1ccc(NS(=O)(=O)c2cc3c(cc2C)OCC(=O)N3)cc1C 2.47%
